# The sample as a whole holds a higher share of hits than the screen did.
# Pf Dd2 inh – qHTS Primary assay for Inhibitors of Plasmodium falciparum Dd2 growth in vitro; P. falciparum Dd2 growth, SYBR Green, 72 h; AID 1347417, 2020; Potency, µM (highest dose often 28.9 µM), for the others: top-dose activity, negative = inhibition, actives largely listed as inhibitors; 120,000 tested, 4.3% active; active = well fitted inhibition curve with a large enough effect;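 note: plate controls were DMSO vehicle for no effect and reference drug for full effect; nearly all actives have a fitted effect of over 65% in size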
#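 Readout: SYBR Green fluorescence, 485 nm excitation, 535 nm emission, after ~16 h lysis at 37C. Before that, Dd2-infected red cells (2.5% hematocrit) grew 72 h with compound, 29 uM top final concentration.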
# * = called active by the depositor; i = inactive; [ ] = remark or other dose. Potency is the fitted concentration of half-maximal effect.
SMILES,Pf Dd2 inh
COc1ccc(C(=O)N2CCC3(CCC(=O)N(Cc4ccccc4)CC3)CC2)c(OC)n1,306%
Cc1ncccc1C(=O)N1CC(Oc2ccccc2-c2nc(-c3ccccc3)no2)C1,11µM*
CCN(Cc1ccccc1)C(=O)CCC[C@@H]1[C@H]2CCCN3CCC[C@@H](CN1C(=O)c1ccccc1)[C@@H]23,2µM*
COc1ccc(NC(=O)c2sc3nc(C)c(C(=O)Nc4ccc(Cl)cc4)c(-c4ccc(Br)cc4)c3c2N)cc1,-3%
O=C(Cn1c(SCc2cccc(F)c2)nc2ccncc21)Nc1ccc(Cl)cc1F,28%
O=C(CCc1nnn2c1CN(C(=O)c1ccccc1F)CC2)N1CCOCC1,7%
CCCCCC(=O)Nc1nc2c(s1)C[C@@H]1[C@](C)(CO)[C@H](O)CC[C@@]1(C)[C@@H]2CC(=O)N(C)Cc1ccccc1,i
CC[C@H]1CN(S(=O)(=O)c2ccc(OC)cc2)CC[C@H]1CC(=O)NCCOC,5%[44.1 µM]
CCOc1cc(=O)n2c(c1C(=O)NCc1ccccc1Cl)CCCCC2,-14%
COCCN1CC(C(=O)NCCOc2ccccc2)CCC1=O (configuration not stated),-7%
Cn1nccc1C(=O)N1CCC(c2noc(-c3ccncc3)n2)C1 (configuration not stated),9%[5.79 µM]
COc1ccc(CN2C(=O)[C@@H]3C[C@@H](CN3C(=O)c3cnccn3)Oc3ccccc32)cc1,-26%[44.1 µM]
C[C@@H]1CN(C(=O)c2cnn(C)c2)CC[C@@]1(O)C1CCOCC1,-16%
Cc1nc(-c2cnccn2)n(CC(=O)Nc2cccc(F)c2)c(=O)c1CCO,i
CC1CCCN(C(=O)c2cc3ccc4cccnc4c3[nH]2)C1 (configuration not stated),-13%
Cn1nccc1C(=O)N1CC(COc2ccccc2)C2(C1)CN(c1ccccc1)C2 (configuration not stated),i
C[S+](=O)([O-])N1CCC(Cn2ccc3c(N4CCOCC4)nc(-c4cncnc4)cc32)CC1,-18%
CC1CCN([C@@H]2[C@H](O)[C@H](CO)O[C@@H]2CNC(=O)c2ccccc2)CC1,-16%[44.1 µM]
CCC(C)NC(=O)C(NC(=O)c1ccc(C)cc1)C1CCN(C(=O)c2cccc(F)c2)CC1 (configuration not stated),10µM*
c1ccc(Nc2cc3c(cn2)CN(Cc2ncc[nH]2)CCN3)cc1,7%[44.1 µM]
Cc1ccc(C)c(NC(=O)N2CCCC(c3noc(COc4ccccc4F)n3)C2)c1 (configuration not stated),i
COc1ccc(-c2cc(-c3cnn(C)c3)cn3cncc23)cn1,10µM*
Cc1ccc(-c2nnc(Nc3cccc(C(F)(F)F)c3)c3ccccc23)cc1S(=O)(=O)N1CCOCC1,10µM*
O=C(c1ccccc1F)N1CCCC2(CN[S+](=O)([O-])c3ccccc3N2)C1 (configuration not stated),i
COC(=O)c1cccc(NC(=S)N[C@@H]2C=C[C@@H](c3c(C)nn(-c4ccc(F)cc4)c3C)C2)c1,-20%
SMILES,Pf Dd2 inh
O=[S+]([O-])(Nc1cccnc1)c1ccc2c(c1)OCCN(Cc1ccncc1F)C2,i
O=C1NCN(Cc2ccc(Cl)cc2)C12CCN(Cc1ccsc1)CC2,8.9µM*
Cc1cnc(C(=O)N2CC(c3nnc(-c4ccncc4)o3)C3(CCOCC3)C2)cn1 (configuration not stated),13%
C[C@@H](NC(=O)C[C@@H]1c2nc(-c3cccnc3)sc2C[C@@H]2[C@](C)(CO)[C@H](O)CC[C@]21C)c1ccccc1,-24%
CC(=O)c1cccc(C(=O)N2CCC3(CC2)NC(=O)N(Cc2cccc(Cl)c2)C3=O)c1,-3%
CC(=O)N1CCN(c2cc(-c3noc([C@@H]4CCCN4Cc4ccc(CO)o4)n3)ccn2)CC1,i
Clc1ccc(-c2cnc([C@@H]3COCCN3C3CCOCC3)[nH]2)cc1,i
CN1C[C@@H](NC(=O)c2ccc(C#N)cc2)C[C@H]1c1nc(-c2cncnc2)no1,-5%[44.1 µM]
CCC(Sc1nc2c(sc3ccccc32)c(=O)n1CCc1ccccc1)C(=O)N(CC)CC (configuration not stated),24%
COc1ccc(-c2ccc(NS(=O)(=O)c3ccccc3Cl)cc2)nn1,11µM*
COc1ccc(S(=O)(=O)c2cn(Cc3ccccc3)c3cc(N4CCCC4)c(F)cc3c2=O)cc1,13µM*
C=CCn1c(-c2ccc(F)cc2)cn2cc(C(=O)N[C@@H](C)CO)nc2c1=O,-17%
